Screening data from PubChem BioAssay.
The list is not random: actives were taken first. Their share in the collection is about 19%.
TDP1 cell CPT: growth inhibition of DT40 Tdp1-/-;hTDP1 cells with camptothecin (screen for TDP1 inhibitors) | chicken DT40 Tdp1-/-;hTDP1 cells + 20 nM CPT, ATP luminescence, 48 h | Potency, µM (titrated, usually from 46.2 µM), without a hit: at the top dose activity change, negative = growth inhibition, hits mostly inhibitors | actives 12% (n = 420,000) | AID 686979; note: potency is the fitted concentration of half-maximal effect; % is set by controls: 0 for no effect and ±100 for the full control effect; nearly all actives have a fitted effect of over 55% in size
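Cell growth measured by CellTiter-Glo luminescence after a minimum 48 h, 37 C compound exposure with 20 nM CPT in Tdp1-knockout DT40 cells stably expressing hTDP1, seeded 400/well; qHTS titration format.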
HepG2 viability: counter-screen for TGF-b inhibitors: cytotoxicity in HepG2 cells; HepG2 CAGA-GFP viability, ATP luminescence, 18 h; actives 0.76% (n = 410,000); Potency, µM (series often up to 46.1 µM), for the others: at the top dose activity change, negative = cytotoxicity, hits mostly cytotoxic; note: potency is the fitted concentration of half-maximal effect
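CellTiter-Glo luminescence gave cytotoxicity after 18 hours at 37 degrees C. The cells were HepG2 CAGA-GFP in 1% FBS DMEM, stimulated with 500 pg/mL TGF-beta after compound addition. %Activity was normalised to no-cell wells (complete cell-killing) and DMSO (no toxicity), and curves were fitted and classified.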
DT40 TDP1 no CPT: qHTS for Inhibitors of human tyrosyl-DNA phosphodiesterase 1 (TDP1): qHTS in cells in absence of CPT. DT40 Tdp1-/- hTDP1 cells, no CPT, ATP luminescence, 48 h. Potency, µM (series often up to 46.2 µM), inactives show at the highest dose activity change, negative = growth inhibition, most hits filed as inhibitors. actives 15% (n = 420,000); note: potency is the fitted concentration of half-maximal effect; % is set by controls: 0 for no effect and ±100 for the full control effect; nearly all actives have a fitted effect of over 55% in size
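Compound effects on proliferation are scored in DT40 Tdp1-/-;hTDP1 cells in the absence of CPT. ATP levels (CellTiter-Glo luminescence) are recorded after a ≥48 hr, 37 °C incubation.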
TDP1 block: blocks human tyrosyl-DNA phosphodiesterase 1; Potency, µM (titrated, usually from 130 µM), for the others: at the highest dose activity change, negative = inhibition, hits mostly inhibitors; recombinant TDP1, AlphaScreen DNA substrate cleavage; Q9NUW8; actives 0.28% (n = 350,000); note: potency is the fitted concentration of half-maximal effect; % is set by controls: 0 for no effect and ±100 for the full control effect; nearly all actives have a fitted effect of over 40% in size
Target sequence (Q9NUW8 whole entry, looked up): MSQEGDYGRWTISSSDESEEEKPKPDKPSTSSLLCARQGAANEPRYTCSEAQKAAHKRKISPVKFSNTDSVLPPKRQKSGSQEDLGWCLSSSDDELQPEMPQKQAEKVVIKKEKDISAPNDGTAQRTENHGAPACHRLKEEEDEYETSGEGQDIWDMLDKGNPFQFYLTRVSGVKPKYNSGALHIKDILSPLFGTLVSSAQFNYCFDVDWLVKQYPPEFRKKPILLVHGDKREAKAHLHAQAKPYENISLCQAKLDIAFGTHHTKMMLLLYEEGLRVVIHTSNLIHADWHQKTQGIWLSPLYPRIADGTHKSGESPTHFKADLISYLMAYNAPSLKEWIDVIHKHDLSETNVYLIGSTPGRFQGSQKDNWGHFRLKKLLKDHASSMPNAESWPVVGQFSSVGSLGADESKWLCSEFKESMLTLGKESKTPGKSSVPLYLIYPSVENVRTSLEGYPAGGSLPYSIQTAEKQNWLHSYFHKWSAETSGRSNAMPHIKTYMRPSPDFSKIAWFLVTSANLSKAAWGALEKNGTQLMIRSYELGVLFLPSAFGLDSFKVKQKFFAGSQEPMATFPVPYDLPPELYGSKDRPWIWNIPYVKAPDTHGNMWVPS
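Recombinant E. coli-expressed Tdp1 (1 nM) preincubated with compound 15 min at RT, then 5'-biotin/3'-phosphotyrosine-FITC DNA substrate (15 nM) added for 5 min. AlphaScreen beads (10 ug/ml) added, 10 min RT; tyrosine-FITC cleavage read as signal loss.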
IL-1B inflam inh: inflammasome signaling inhibition, IL-1 beta readout; THP-1 LPS/ATP IL-1B secretion, AlphaLISA, 16 h; hits give low values; activity change, % at 57.5 µM; actives 4.7% (n = 360,000); in the data active = activity change below about -50%; inconclusive = mostly about -30% to -49%; note: % is set by controls: 0 for no effect and ±100 for the full control effect
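THP-1 cells pretreated 1 hr with compounds (up to 57.5 uM final), then stimulated with LPS (250 ng/mL final) plus ATP (1.25 mM final); secreted IL-1B measured by AlphaLISA after 16 hr, decreased signal indicating inhibition.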
TGFb SMAD3 inh: blocks TGF-b signaling | actives 1.2% (n = 410,000) | HepG2 CAGA-GFP TGF-b/SMAD3 reporter, GFP fluorescence, 18 h; TGF-beta stimulated, 500 pg/mL final | Potency, µM (series often up to 46.1 µM), for inactives: top-dose activity, negative = inhibition, usual class: inhibitors | AID 588855; note: potency is the fitted concentration of half-maximal effect; % is set by controls: 0 for no effect and ±100 for the full control effect; nearly all actives have a fitted effect of over 65% in size
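Inhibition was scored as loss of TGF-beta-induced (500 pg/mL final, 18 hours, 37 degrees C) GFP in HEPG2 cells carrying a CAGA-GFP reporter, in DMEM with 1% FBS. Well GFP was summed per cell; Activity was normalised to unstimulated and stimulated DMSO wells, then concentration-response fitting.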
* hit, by the source's call; ! = not confirmed by another sample; [ ] = another dose, or the depositor's remark. Unless noted, calls come from the whole dose curve; as a rule, active = well fitted curve in the direction sought with a large enough effect; inconclusive = small, poorly fitted or top-dose-only effect, or another doubt; inactive = no such curve, though single readings can be large; an effect the other way counts as inactive or inconclusive.

`O=C1NC(=S)NC(=O)C1Cc1ccccc1` gave TDP1 cell CPT 0.1%, HepG2 viability -20.4%, DT40 TDP1 no CPT -8.4%, IL-1B inflam inh -11.3 and TGFb SMAD3 inh -9.8%.
For O=CC1=C(N2CCOCC2)/C(=C\c2ccccc2)CC1 the results were TDP1 cell CPT inconclusive, HepG2 viability -3.8%, DT40 TDP1 no CPT inconclusive, TDP1 block 5.4%, IL-1B inflam inh inconclusive and TGFb SMAD3 inh -5.9%.
`C=C1[C@@H](O)C2C=CC[C@H](C)C(=O)[C@@](C)(O)C=C[C@@H](OC(C)=O)[C@@]23C(=O)N[C@H](Cc2ccccc2)[C@@H]3[C@@H]1C` (stereo partly drawn) gave TDP1 cell CPT 0.266µM*, DT40 TDP1 no CPT 0.237µM* and TDP1 block -5.2%[56.1 µM].
Screening O=C(c1ccc2c(=O)n(Cc3ccc4c(c3)OCO4)c(=S)[nH]c2c1)N1CCC2(CC1)OCCO2 returned TDP1 cell CPT 23.1µM*, HepG2 viability -20.0%, DT40 TDP1 no CPT inconclusive, TDP1 block 7.1%, IL-1B inflam inh 8.2 and TGFb SMAD3 inh 0.0%.
Screening COc1cccc2c1C(=O)c1c(O)c3c(c(O)c1C2=O)C[C@@](O)(C(=O)CO)C[C@@H]3O[C@H]1C[C@H](N)[C@H](OC2CCCCO2)[C@H](C)O1 (stereo partly drawn) returned TDP1 cell CPT 0.282µM*, HepG2 viability -14.5%, DT40 TDP1 no CPT inconclusive and TGFb SMAD3 inh inconclusive.
For O[C@@H]1CCCN2C[C@@H](O)[C@@H](O)C12 (stereo partly drawn) the results were TDP1 cell CPT -4.5%[166 µM], DT40 TDP1 no CPT -1.6%[166 µM] and TDP1 block 0.0%.
`Cc1ccsc1C(=O)C1CCCN(Cc2ccc(-n3cccn3)cc2)C1` (stereo not drawn) gave TDP1 cell CPT 20.6µM*, HepG2 viability -35.4%, DT40 TDP1 no CPT 14.6µM*, TDP1 block -7.7%, IL-1B inflam inh -16.3 and TGFb SMAD3 inh inconclusive.
For ClCBr the results were TDP1 block 14.9%.
Screening CC(C)OC(=O)OCOP(=O)(CO[C@H](C)Cn1cnc2c(N)ncnc21)OCOC(=O)OC(C)C returned TDP1 cell CPT 8.41µM*! and DT40 TDP1 no CPT 10.6µM*!.
Screening COC(=O)C1=C(c2cccc3c2S(=O)(=O)c2ccccc2-3)C[C@@H]2CC[C@H]1N2C(=O)N1CCOCC1 returned TDP1 cell CPT 23.1µM*, HepG2 viability -11.1%, DT40 TDP1 no CPT inconclusive, TDP1 block 0.4%, IL-1B inflam inh -7.6 and TGFb SMAD3 inh -1.0%.
Screening COC(=O)C1=C(c2cc3ccccc3s2)C[C@@H]2CC[C@H]1N2C(=O)NCc1ccco1 returned TDP1 cell CPT inconclusive, HepG2 viability -8.7%, DT40 TDP1 no CPT inconclusive, IL-1B inflam inh -16.3 and TGFb SMAD3 inh -7.0%.
For Cc1nn(Cc2ccc(Cl)cc2Cl)c(Cl)c1C(=O)NC1CCCc2ccccc21 (stereo not drawn) the results were TDP1 cell CPT 16.4µM*, HepG2 viability 5.4%, DT40 TDP1 no CPT 11.6µM*, TDP1 block -2.4%, IL-1B inflam inh 25.0 and TGFb SMAD3 inh 0.0%.
For CCCCN1CC(=O)N2[C@H]3c4cc(C)ccc4OC[C@@H]3[C@H](c3ccccc3)[C@]2(C)C1=O the results were TDP1 cell CPT inconclusive, HepG2 viability -9.5%, DT40 TDP1 no CPT inconclusive, TDP1 block 1.5%, IL-1B inflam inh -5.5 and TGFb SMAD3 inh inconclusive.
`CCCCC(=O)OCC(=O)C1(O)Cc2c(O)c3c(c(O)c2C(OC2CC(NC(=O)C(F)(F)F)C(O)C(C)O2)C1)C(=O)c1c(OC)cccc1C3=O` (stereo not drawn) gave TDP1 cell CPT 1.16µM*, HepG2 viability -41.7%, DT40 TDP1 no CPT 2.06µM*, IL-1B inflam inh inconclusive and TGFb SMAD3 inh inconclusive.
`O=C1C[C@@H]2OCC=C3CN4CC[C@]56c7ccccc7N1[C@H]5[C@H]2[C@H]3C[C@H]46` gave DT40 TDP1 no CPT -18.2%.
For Cn1c(=O)oc2cc(S(=O)(=O)N3CCc4ccccc43)ccc21 the results were TDP1 cell CPT inconclusive, HepG2 viability -3.2%, DT40 TDP1 no CPT -5.1%, IL-1B inflam inh 0.0 and TGFb SMAD3 inh -25.8%.
`CSc1ncc(CN2CCCC(C(=O)c3sccc3C)C2)cn1` (stereo not drawn) gave TDP1 cell CPT inconclusive, HepG2 viability -12.5%, DT40 TDP1 no CPT inconclusive, TDP1 block -1.2%, IL-1B inflam inh 54.1 and TGFb SMAD3 inh inconclusive.
For O=C1NC(=O)C(=Cc2ccc3ccccc3c2)C(=O)N1 the results were TDP1 cell CPT 6.7%, HepG2 viability -14.4%, DT40 TDP1 no CPT -1.6%, TDP1 block -2.5%, IL-1B inflam inh inconclusive and TGFb SMAD3 inh 6.8%.
For CCCn1c(C)c(C(=O)c2cccc3ccccc23)c2ccccc21 the results were TDP1 cell CPT 26.6µM*!, HepG2 viability -32.2%, DT40 TDP1 no CPT 13.3µM*, TDP1 block -4.8%[56.1 µM], IL-1B inflam inh -20.9 and TGFb SMAD3 inh -26.1%.
Screening O=C(O)c1ccccc1Nc1cccc(C(F)(F)F)c1 returned TDP1 cell CPT 11.6µM*!, HepG2 viability -24.3%, DT40 TDP1 no CPT 15µM*, TDP1 block 8.4%, IL-1B inflam inh 24.4 and TGFb SMAD3 inh -0.3%.
Screening CC(C)(C)NC[C@H](O)c1cc(Cl)c(N)c(Cl)c1 returned TDP1 block 12.3%[21 µM].
For COc1ccc2c(c1)CC1(CN2C)C(=O)NC(=O)N(CCc2ccccc2)C1=O (stereo not drawn) the results were TDP1 cell CPT inconclusive, HepG2 viability -19.6%, DT40 TDP1 no CPT 5.8µM*, TDP1 block 9.6%, IL-1B inflam inh 21.5 and TGFb SMAD3 inh 14.7%.
`CC(=O)Nc1c2sscc-2n(C)c1=O` gave TDP1 block 0.0%.
Screening OC(c1ccc(Cl)cc1)(c1cncnc1)c1ccccc1Cl (stereo not drawn) returned TDP1 block 4.9%.
`CCC(=NCc1cc(OC)cc(OC)c1)c1c(O)n(C)c(=O)n(C)c1=O` gave TDP1 cell CPT 10µM*, HepG2 viability -7.4%, DT40 TDP1 no CPT 8.91µM*, TDP1 block 3.4%, IL-1B inflam inh 2.5 and TGFb SMAD3 inh -19.0%.
Screening Cc1ccc(-n2c(O)c(/C=N/NC(=O)c3ccncc3)c(=O)[nH]c2=O)cc1C returned TDP1 cell CPT -23.9%, HepG2 viability -0.5%, DT40 TDP1 no CPT inconclusive, TDP1 block 3.1%, IL-1B inflam inh 12.0 and TGFb SMAD3 inh 10.7%.
